Screening data from PubChem BioAssay.
Sampled rows, rich in hits. Any-hit rate of the full collection: about 2.4%.
FEN1 inhibitor: inhibitors of human flap endonuclease 1. P39748. Recombinant FEN1 flap cleavage, fluorescence, 15 min. Potency, µM (titrated, usually from 114 µM), without a hit: top-dose activity change, negative = inhibition, actives largely listed as inhibitors. 390,000 tested, 0.35% active. AID 588795; also: % is scaled to controls: 0 for no effect and ±100 for the full control effect; nearly all actives have a fitted effect of over 65% in size
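Potency values derive from four-parameter Hill fits of normalized qHTS data. The reaction used 10 nM FEN1 preincubated 15 min at room temperature with compound, then 50 nM DNA substrate, read at 0 and 15 min.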
Pol eta inh: DNA polymerase eta (human) inhibition. Q9Y253. recombinant Pol eta, fluorescent DNA replication assay. Potency, µM (series often up to 114 µM), for inactives: at the highest dose activity change, negative = inhibition, actives largely listed as inhibitors. 390,000 tested, 1.2% active. AID 588591; also: % is scaled to controls: 0 for no effect and ±100 for the full control effect
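Pol eta at 10 nM preincubated with compounds 15 min at room temperature; reaction started with fluorescent substrate (50 nM final) and read kinetically at 0 and 10 min.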
Pol kappa inh: blocks human DNA polymerase kappa activity. Q9UBT6. purified Pol kappa, fluorescent DNA synthesis assay, 10 min. Potency, µM (titrated, usually from 107 µM), for the others: at the highest dose activity, negative = inhibition, usual class: inhibitors. 400,000 tested, 0.53% active. AID 588579; also: % is scaled to controls: 0 for no effect and ±100 for the full control effect
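Activity was followed as the change in fluorescence between reads at 0 and 10 min after starting the reaction with 50 nM substrate. Beforehand, 10 nM polymerase had been preincubated with compound for 15 min at room temperature.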
Pol iota inh: blocks human DNA polymerase iota activity; Q9UNA4; Pol iota fluorescent replication assay, 10 min; Potency, µM (series often up to 115 µM), without a hit: at the highest dose activity, negative = inhibition, usual class: inhibitors; 390,000 tested, 1% active; AID 588590
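Pol iota at 10 nM preincubated 15 min with compounds at room temperature; reaction started with fluorescent substrate, 50 nM final. Fluorescence read kinetically at 0 and 10 min; buffer-only wells as negative control.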
WRN helicase inh: blocks human WRN helicase; 360,000 tested, 0.46% active; WRN helicase unwinding, fluorescent forked duplex, kinetic; Potency, µM (series often up to 114 µM), without a hit: top-dose activity change, negative = inhibition, usual class: inhibitors; also: % is scaled to controls: 0 for no effect and ±100 for the full control effect; nearly all actives have a fitted effect of over 55% in size
Target sequence (Q14191 whole entry, looked up): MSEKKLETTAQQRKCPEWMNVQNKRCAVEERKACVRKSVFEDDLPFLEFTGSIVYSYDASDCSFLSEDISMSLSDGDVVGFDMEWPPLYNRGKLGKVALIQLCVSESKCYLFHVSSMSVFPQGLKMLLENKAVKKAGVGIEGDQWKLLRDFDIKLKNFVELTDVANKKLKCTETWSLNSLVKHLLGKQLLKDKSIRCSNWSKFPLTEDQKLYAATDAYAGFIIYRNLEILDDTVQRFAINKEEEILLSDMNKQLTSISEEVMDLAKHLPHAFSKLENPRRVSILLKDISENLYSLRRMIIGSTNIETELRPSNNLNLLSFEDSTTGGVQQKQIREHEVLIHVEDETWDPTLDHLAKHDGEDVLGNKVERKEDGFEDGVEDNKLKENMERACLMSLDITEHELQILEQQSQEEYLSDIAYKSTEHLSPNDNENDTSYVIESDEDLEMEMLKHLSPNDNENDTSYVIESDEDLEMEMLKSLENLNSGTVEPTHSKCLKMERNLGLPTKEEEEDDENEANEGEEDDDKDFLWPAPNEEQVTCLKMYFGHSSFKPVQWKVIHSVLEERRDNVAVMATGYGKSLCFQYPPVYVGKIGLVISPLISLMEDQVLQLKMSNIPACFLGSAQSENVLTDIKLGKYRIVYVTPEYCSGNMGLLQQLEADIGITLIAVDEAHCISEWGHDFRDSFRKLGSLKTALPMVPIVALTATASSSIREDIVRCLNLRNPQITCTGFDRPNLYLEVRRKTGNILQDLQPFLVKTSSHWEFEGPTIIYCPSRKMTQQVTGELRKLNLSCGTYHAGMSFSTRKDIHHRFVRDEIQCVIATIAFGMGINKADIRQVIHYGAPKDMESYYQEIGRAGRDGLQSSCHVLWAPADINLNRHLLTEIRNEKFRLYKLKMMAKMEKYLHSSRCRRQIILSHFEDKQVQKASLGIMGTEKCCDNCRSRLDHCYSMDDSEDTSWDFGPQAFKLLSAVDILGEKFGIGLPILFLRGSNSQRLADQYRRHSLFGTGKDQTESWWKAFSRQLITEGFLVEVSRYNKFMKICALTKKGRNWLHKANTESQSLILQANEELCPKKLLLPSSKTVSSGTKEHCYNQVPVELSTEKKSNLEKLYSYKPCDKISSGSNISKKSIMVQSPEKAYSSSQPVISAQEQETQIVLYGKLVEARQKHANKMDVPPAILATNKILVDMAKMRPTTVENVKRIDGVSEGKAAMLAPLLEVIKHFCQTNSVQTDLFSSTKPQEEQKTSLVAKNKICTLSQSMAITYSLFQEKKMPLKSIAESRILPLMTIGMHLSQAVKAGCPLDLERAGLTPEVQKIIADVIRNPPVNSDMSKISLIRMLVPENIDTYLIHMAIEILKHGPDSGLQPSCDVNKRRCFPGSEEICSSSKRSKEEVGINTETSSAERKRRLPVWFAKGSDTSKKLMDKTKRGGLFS
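Enzyme (20 nM final) and test compound sit together 15 min at room temperature before substrate addition. Substrate is a single-forked duplex oligonucleotide (100 nM) labelled with fluorophore and quencher, with 2 mM ATP; helicase unwinding raises red fluorescence, read kinetically.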
POLB inh: DNA polymerase beta (human) inhibition | AID 485314 | 340,000 tested, 1.3% active | Pol beta primer extension/strand displacement, fluorescence kinetic | Potency, µM (titrated, usually from 114 µM), for inactives: at the highest dose activity change, negative = inhibition, usual class: inhibitors; also: % is scaled to controls: 0 for no effect and ±100 for the full control effect
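Preincubation: enzyme (10 nM) with compound, 15 min, RT. Reaction: substrate added to 50 nM final. Reads: 0 and 10 min. Analysis: normalized, Hill fit.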
Numbers without * were called inactive; ? = inconclusive; nt = not tested or not shown; ! = not confirmed by another sample; [ ] = dose if it differs, or a comment. Calls follow the shape of the dose curve; as a rule, active = well fitted curve in the direction sought with a large enough effect; inconclusive = small, poorly fitted or top-dose-only effect, or another doubt; inactive = no such curve, though single readings can be large; an effect the other way counts as inactive or inconclusive. Potency is read from the fitted curve at half-maximal effect.

SMILES	FEN1 inhibitor	Pol eta inh	Pol kappa inh	Pol iota inh	WRN helicase inh	POLB inh
CCOC(=O)C1=C(Cc2ccc(Cl)cc2)C(=O)c2ccccc2C1=O	?	-28%	8%	14µM*	35µM*	10%
COc1ccc(C)cc1-n1nnnc1SCC(=O)NC(=O)NCc1ccco1	2%	89µM*	?	28µM*	-3%[11.6 µM]	14µM*
Cc1ccc(NS(=O)(=O)c2ccc(/C=C/C(=O)O)cc2)cc1Cl	-2%	-16%	-18%	104%	-19%	-7%
CC1(C)CC(=O)C(N=Nc2cc(S(=O)(=O)N3CCOCC3)ccc2Cl)=C(O)C1	16%	-18%	2%	3%	-5%	22µM*
CC1=NN(c2ccccc2)C(=O)/C1=C\C=C\c1ccccc1	?	79µM*	-16%	?	-14%[11.6 µM]	?
COc1ccc(NC(=O)CSc2nc(-c3cc(OC)c(OC)c(OC)c3)[nH]c2-c2ccc(F)cc2)cc1	?	-21%	-10%	-26%	nt	23%
O=C(CSc1cccc(C(F)(F)F)c1)NC(=O)NCc1ccco1	-19%	-25%	?	?	?	?
CCOC(=O)c1sc(N/N=C/c2ccccc2)nc1C	8%	-21%	-2%	29%	?	30%
Cc1ccc(C(=O)Oc2coc(CSc3nnc(NC(=O)c4cccs4)s3)cc2=O)cc1	-16%	?	?	?	-13%[11.6 µM]	25µM*
NC(=O)[C@@H]1CCCNc2c(I)cc([N+](=O)[O-])cc2C(=O)N[C@@H](CO)C(=O)N[C@@H](Cc2ccc(O)cc2)C(=O)N1	-3%	-3%	12%	-5%	-8%	-12%
C[C@H]1CN([C@@H](C)CO)C(=O)CCCn2nncc2CO[C@@H]1CN(C)C(=O)c1ccccc1	nt	-15%	nt	nt	-8%	nt
Nc1[nH]c(N=NC(=O)c2ccc(Cl)cc2)c2ccccc12	4%	0%	1%	19%	-31%[57.1 µM]	79µM*
Cc1occc1C(=O)NCCc1ccc(Cl)cc1	4%	-5%	-4%	5%[58.9 µM]	4%	6%
CN(c1ccc(F)cc1)S(=O)(=O)N1CCCC(C(=O)NCc2cccc(Br)c2)C1 (configuration not stated)	-5%	-13%	-1%	5%	nt	22%
Cc1ccc(C(C)C)c(OCC(=O)Nc2ccc(-c3nc4ncccc4o3)cc2C)c1	-17%	6%	6%	-20%	nt	49%
Cn1c(=O)[nH]c(=O)c2c1nc1n2CCN1c1ccccc1	0%	-2%	?	79µM*	nt	7%
O=S(=O)(c1ccc(Cl)cc1)N1CCCC(c2nc(-c3ccc(F)cc3)no2)C1 (configuration not stated)	-13%	-16%	8%	8%	-2%	nt
Cc1nnc(N2CCC(C(=O)NCc3ccc(F)cc3)CC2)c2nn(-c3ccc(Cl)cc3)c(C)c12	16%	-28%	-13%	27%	nt	79µM*
COc1ccc(C(=O)COC(=O)CNC(=O)C2CCCCC2)c(OC)c1	7%	?	-25%	?	-8%	22µM*
O=[N+]([O-])c1cccc2cn[nH]c12	?	-10%	-11%[60.1 µM]	-9%	4%	-1%
Brc1cccc[n+]1CCC[n+]1ccccc1Br	79µM*	nt	-19%	?	nt	nt
CC1=NN(c2ccc(S(=O)(=O)O)cc2Cl)C(=O)C1	9%	?	-14%	?	-14%	-3%
CSCCC(C(=O)OC1CCOC1=O)N1C(=O)c2ccccc2C1=O (configuration not stated)	-9%	35µM*	?	?	?	-22%
O=C(/C=C/c1ccccc1Cl)c1ccccc(=O)c1O	-1%	?	-22%	28µM*	-5%[11.6 µM]	45µM*
N#Cc1c(NC(=O)c2ccccc2)sc2c1CCCCC2	-2%	-7%	-18%	8%	-6%	10%
SMILES	FEN1 inhibitor	Pol eta inh	Pol kappa inh	Pol iota inh	WRN helicase inh	POLB inh
c1coc(-c2ccc3nncn3c2)c1	nt	nt	nt	nt	18µM*	nt
COc1ccccc1OCC(=O)Nc1nnc(-c2ccco2)s1	-14%	?	-7%	?	-25%	35µM*
Cc1cc(C(=O)CSc2nnc(-c3ccco3)o2)c(C)n1Cc1ccco1	1%	?	-20%	?	?	45µM*
CCOC(=O)c1c(C)nc(C)c(C(=O)OCC)c1-c1ccc(OC)cc1	3%	-7%	-8%	28%	4%	0.16µM*!
CC(=O)Oc1ccccc1C(=O)Nc1ccccc1	-9%	-14%	-22%	?	nt	nt
COc1ccc(CCN(C)C(=O)COC(=O)/C=C/c2ccc(C)o2)cc1OC	1%	?	?	50µM*	-15%	nt
Cc1cccc(-c2[nH]c(C(C)(C)C)nc2-c2ccc3nccnc3c2)n1	nt	nt	2%[60.1 µM]	nt	nt	nt
Cc1cccc(N2CCC(N3CCN(C4CCCCC4)C(CCO)C3)CC2)c1C (configuration not stated)	13%	-2%	-1%	49%	0%	40µM*
Oc1ccc(Br)cc1CNc1cccc2cccnc12	?	?	-6%	29%	5%	-10%
COc1ccc(OCCN(C)CC(=O)Nc2ccccc2SC)cc1	-3%	-17%	-15%	74%	-5%	36%
CCCCOc1ccc(CNC(=O)c2cnc3sc(N4CCOCC4)nn3c2=O)cc1	0%	-15%	1%	6%	nt	0%
O=C(CCCCCCCCC(=O)N/N=C/c1ccco1)N/N=C/c1ccco1	0%	-12%	-26%	?	?	50µM*
COc1cc(C(=O)C(=O)N2CCC(Cc3ccccc3)CC2)cc2ccccc12	nt	nt	nt	nt	-9%	nt
CCC(=O)c1ccc(OCC(=O)N2CCN(S(=O)(=O)c3ccc(Cl)s3)CC2)cc1	-13%	45µM*	?	?	-20%	nt
NC(=O)[C@@H]1CC2(CC(c3cccc(NC(=O)[C@H]4CCC(=O)N4)c3)=NO2)CN1C(=O)c1ccc(Cl)cc1 (some centres not stated)	-7%	-14%	-2%	-17%	11%	-16%
